# This is a sample that favours compounds with a hit; in the whole collection about 3.1% have one here.
# NCF1 inh: p47phox/p22phox peptide binding inhibitors, primary screen, biochemical, uHTS, NADPH oxidase regulatory subunit; inhibition, % at 24.7 µM; fluorescence polarization, 2 h; 220,000 tested, 0.53% active; Neutrophil cytosol factor 1 (Homo sapiens), P14598; AID 1274, 2008;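 active = inhibition above about 30%, limit read from the data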
# Mcl1 Bid PPI: Mcl-1/Bid binding inhibitors, primary screen, biochemical, TR-FRET, 1536-well; TR-FRET Mcl-1/Bid-Dy647 peptide binding; inhibition, % at 21.7 µM; 220,000 tested, 0.97% active;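 active = compounds that cut the binding signal by more than half at the single screening dose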;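 note: His-tagged Mcl-1 with europium anti-His antibody binding Bid BH3 peptide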
# Target sequence (Q07820 whole entry, looked up): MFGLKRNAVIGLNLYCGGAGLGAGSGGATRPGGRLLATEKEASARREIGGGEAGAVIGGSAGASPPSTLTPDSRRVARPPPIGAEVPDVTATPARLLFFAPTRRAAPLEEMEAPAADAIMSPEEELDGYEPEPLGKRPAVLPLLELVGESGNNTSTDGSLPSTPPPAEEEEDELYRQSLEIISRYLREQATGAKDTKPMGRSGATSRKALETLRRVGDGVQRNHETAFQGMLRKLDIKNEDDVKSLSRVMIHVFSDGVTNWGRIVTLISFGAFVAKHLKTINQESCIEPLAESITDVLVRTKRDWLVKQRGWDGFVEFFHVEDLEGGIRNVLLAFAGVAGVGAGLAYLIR
# Mcl1-Noxa inh: Mcl-1/Noxa binding inhibitors, primary screen, biochemical, TR-FRET, 1536-well. Induced myeloid leukemia cell differentiation protein Mcl-1 (Homo sapiens), Q07820. TR-FRET Mcl-1/Noxa peptide binding, 2 h. inhibition, % at 21.7 µM. 220,000 tested, 1.5% active;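 active = compounds that cut the protein-peptide binding signal by more than 50% relative to plate controls in a single-dose test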;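 note: His-tagged Mcl-1 with rhodamine Noxa BH3 peptide and terbium anti-His antibody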
# Bim-Mcl-1: inhibitors of Bim peptide binding to Mcl-1, primary screen, biochemical, bead-based flow cytometry, multiplex; Induced myeloid leukemia cell differentiation protein Mcl-1 (Homo sapiens), Q07820; Bim peptide-Mcl-1 binding; inhibition, % at 10 µM; 190,000 tested, 0.1% active; in the data active = inhibition above about 40%
# 14-3-3 Bad PPI: inhibitors of 14-3-3 zeta/Bad binding, primary screen, biochemical, TR-FRET, bovine 14-3-3 zeta; 220,000 tested, 0.71% active; inhibition, % at 21.7 µM; 14-3-3 protein zeta/delta (Bos taurus), P63103; TR-FRET 14-3-3zeta/Dy647-pBad peptide displacement, 1 h;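 active = inhibition above about 70%, limit read from the data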
# Target sequence (P63103 whole entry, looked up): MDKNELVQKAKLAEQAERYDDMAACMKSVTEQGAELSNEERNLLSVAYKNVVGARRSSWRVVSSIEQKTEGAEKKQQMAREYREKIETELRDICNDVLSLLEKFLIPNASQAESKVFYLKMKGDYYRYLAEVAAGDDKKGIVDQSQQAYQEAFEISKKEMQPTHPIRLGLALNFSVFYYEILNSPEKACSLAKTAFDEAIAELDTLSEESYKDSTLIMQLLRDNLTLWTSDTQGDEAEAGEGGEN
# Hits are given with their value; 0 = inactive; - = no result given; + = active, no number; [ ] = dose if it differs, or a comment.
SMILES,NCF1 inh,Mcl1 Bid PPI,Mcl1-Noxa inh,Bim-Mcl-1,14-3-3 Bad PPI
COc1ccc(-c2cc(C(F)(F)F)nc(SCC(=O)N3CCOCC3)n2)cc1OC,0,0,0,0,0
Cc1ccc(-c2noc(-c3ccccc3C(=O)N3CCCC3)n2)cc1,0,0,0,0,0
CCN(CC)S(=O)(=O)c1cccc2nsnc12,0,0,0,0,0
c1ccc(-c2nc(NCC3CCCO3)c3oc4ccccc4c3n2)cc1 (stereo not drawn),0,0,0,0,70
OCCC1CN(Cc2ccccc2-c2ccco2)CCN1Cc1ccccc1 (stereo not drawn),0,0,0,0,0
CC(C)(C)C(=O)OC/C(N)=N/OC(=O)c1ccc(Cl)cc1,0,0,0,-,91
COc1ccc(C(=O)CSc2ccc(-c3ccco3)nn2)cc1,0,0,0,0,0
O=C(CN1C(=O)C2CCCCC2C1=O)OCn1nnc2ccccc2c1=O (stereo not drawn),0,0,0,0,0
COc1ccccc1N1CCN(C2CCN(C(=O)c3cc(OC)c(OC)c(OC)c3)CC2)CC1,0,0,0,0,79.0
O=C(CNC(=O)c1ccc(F)cc1)N/N=C/c1cc(Br)ccc1OC(=O)/C=C/c1ccco1,0,0,59.4,-,0
CC(=O)Nc1cccc(-c2nnc(SCC(=O)n3c4c(c5ccccc53)CCCC4)n2C)c1,0,0,0,0,0
O=C(CN1CCN(Cc2ccccc2Cl)CC1)N/N=C/c1ccccn1,0,0,69,-,0
Cc1ccc2nc(-c3ccc(NC(=O)COC(=O)c4ccc(Br)o4)cc3)sc2c1,0,0,0,0,0
CC(C)c1nc(CN(C)C(=O)N[C@H](C(=O)N[C@@H](Cc2ccccc2)C[C@H](O)[C@H](Cc2ccccc2)NC(=O)OCc2cncs2)C(C)C)cs1,0,0,0,0,0
CSC1=N/C(=C\c2ccccc2F)C(=O)S1,0,100,92,0,0
Cc1cc(N2CCN(c3ccccn3)CC2)n2cc(-c3ccccc3)nc2n1,0,0,0,0,0
CC1=C(c2ccccc2)C(=S)NC(C)(C)C1,0,0,0,-,0
O=C(c1cccnc1)N1CCN(Cc2cccc(Br)c2)CC1,0,0,0,0,71
CCCc1cc(=O)[nH]c(SCC(=O)Nc2ccc([N+](=O)[O-])cc2C#N)n1,0,0,0,-,0
O=C1CS/C(=N\C(=O)N2c3ccccc3Sc3ccccc32)N1,0,0,69,0,0
CN(CCOc1ccc(-c2ccn(S(=O)(=O)c3cccc4ccccc34)n2)cc1)c1ccccn1,0,0,0,0,0
CCN(CC)C(=O)CN(C)S(=O)(=O)c1cccc2nsnc12,0,75.6,0,0,0
O=C1Nc2ccc(F)cc2C12Nc1ccccc1-c1nnc(SCc3ccccc3)nc1O2 (stereo not drawn),0,0,0,0,0
CCN(CC(=O)Nc1ccc2c(c1)OCCO2)S(=O)(=O)c1cccs1,0,64,0,0,0
COC1=C(OC)C(=O)C(CCCCCCCCCCO)=C(C)C1=O,0,0,55,0,0
SMILES,NCF1 inh,Mcl1 Bid PPI,Mcl1-Noxa inh,Bim-Mcl-1,14-3-3 Bad PPI
O=C(O)c1ccccc1C(=O)c1ccc2c(c1)N(Cc1ccc(Cl)c(Cl)c1)C(=O)CO2,0,0,0,0,0
CCOc1ccc(N/C(=C(/C(Cl)=C(Cl)Cl)[N+](=O)[O-])n2cncn2)cc1,0,77,0,0,0
CC(C)(C)Cc1nnc(NC(=O)Cc2cccs2)s1,0,0,60.1,0,0
COc1ccc(NC(=O)NCCN2CCN(c3cccc(Cl)c3)CC2)cc1,0,0,0,0,0
CC(C)Cc1cc(CN2CCC(CO)(Cc3cccc(C(F)(F)F)c3)CC2)[nH]n1,+,0,0,0,0
COc1ccc(CN(C)Cc2nc3scc(-c4ccccc4)c3c(=O)[nH]2)cc1OC,0,0,0,0,0
COc1cc(NC(=O)c2cccs2)c(C(=O)OCC(=O)NCc2ccco2)cc1OC,0,0,63.4,0,0
COc1ccc2c(c1OC)C(=O)N1N=C(c3ccc(O)cc3)CC21 (stereo not drawn),0,0,0,0,0
O=C(COC(=O)c1ccc(F)cc1F)Nc1ccc2[nH]c(=O)[nH]c2c1,0,0,68.8,0,0
COC(=O)c1cc(O)cc(OC)c1Oc1cc(C)cc(O)c1C(=O)O,0,0,85,-,0
O=C(CP(=O)(c1ccccc1)c1ccccc1)Nc1nc2ccc(Cl)cc2s1,0,96.9,0,-,0
c1ccc(C2[C@H]3CN(CC4CCCCC4)[C@H](c4ccccc4)C34CC2(c2cccnc2)C4)cc1 (stereo partly drawn),0,0,0,-,0
c1ccc(CNc2nc(NCc3ccccc3)c3ccccc3n2)cc1,88,0,60,-,0
Cc1c(C(=O)Nc2ccccc2-c2ccccc2)cccc1[N+](=O)[O-],0,0,0,0,0
N#Cc1cnn(-c2cccc(Cl)c2)c1N,0,0,0,0,0
CC1(C)CC2=C(CO1)C(=S)NC(c1ccccc1)N2CC1CCCO1 (stereo not drawn),0,0,0,-,0
O=C(Nc1ccc(Br)cc1)c1cccn1-c1ncc(C(F)(F)F)cc1Cl,0,0,0,0,0
Cc1ccc(NS(=O)(=O)c2cccc(C(=O)OCC(=O)NCc3ccco3)c2)cc1,0,0,0,0,0
CCCCOC(=O)C(C)Sc1n[nH]c(=O)[nH]c1=O (stereo not drawn),0,0,0,0,0
CCN(CC)C(=O)N1CCN(C(=O)N(CC)CC)CC1,0,0,0,0,0
Cc1cc(C(=O)O)cc(Br)c1N,0,0,0,0,0
Cc1ccc(-n2[nH]c(C)c(/C=N/Nc3ccc([N+](=O)[O-])cc3[N+](=O)[O-])c2=O)cc1C,0,0,54,0,0
O=S(=O)(c1ccc2c(c1)oc1ccccc12)N1CCOCC1,0,0,0,0,+[fluorescence artefact?]
COc1ccc(C2=CC(=O)C=CC2=O)cc1,58,0,87,-,0
Cc1ccc2[nH]c3c(c2c1)CCNC3=O,0,0,0,0,0
SMILES,NCF1 inh,Mcl1 Bid PPI,Mcl1-Noxa inh,Bim-Mcl-1,14-3-3 Bad PPI
CN1CCN(CCCNC(=O)c2ccc(/C=C3\Sc4ccccc4N(Cc4ccc(F)cc4)C3=O)cc2)CC1,87.3,0,0,0,73.5
CCn1c2ccccc2c2cc(CN3CCN(S(=O)(=O)Cc4ccccc4)CC3)ccc21,0,0,0,0,0
C=CCn1cc(/C=N/NC(=O)COc2cccc3cccnc23)c2ccccc21,47,89,66,0,0
CN(C)c1ccc(/C=N/OC(=O)Nc2ccccc2Cl)cc1,0,0,0,0,0
COc1ccc(O)c(C(=O)/C=C/c2cc3ccccc3o2)c1,0,67,0,-,0
O=C(N/N=C/c1ccc(OC(=O)c2ccc3c(c2)OCO3)cc1)c1cncc(Br)c1,0,0,0,0,71
N#Cc1ccc(Cl)cc1NC(=O)CSc1nc2nc(-c3cccs3)cc(C(F)(F)F)c2c(=O)[nH]1,0,0,0,-,0
C=CCc1ccccc1OCC(O)CN1CCN(c2ccc(C)cc2)CC1 (stereo not drawn),0,0,0,0,72.3
O=C(CSc1nnc(-c2cccnc2)n1C1CCCCC1)NC1CCCC1,0,0,56,0,0
